Screening results: PubChem, National Center for Advancing Translational Sciences (NCATS)
HT1080-NT tox = qHTS for induction of synthetic lethality in tumor cells producing 2HG: qHTS for the HT-1080-NT fibrosarcoma cell line; Potency, µM (titrated, usually from 46.1 µM), inactives show at the top dose activity, negative = less viability, actives largely listed as cytotoxic; 360,000 compounds, 1.6% hits; HT-1080-NT fibrosarcoma viability, CellTiter-Glo ATP luminescence, 48 h;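 also: NT is the 2HG producing partner of a matched IDH1 knockdown line; potency is read from the fitted curve at half-maximal effect; 0% = DMSO-treated cells and -100% = media-only wells without cells; nearly all actives have a fitted effect of over 55% in size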
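Read-out is CellTiter-Glo luminescence after 10 minutes at room temperature, following 48 hours' compound treatment of HT-1080-NT cells (750 cells/well, RPMI, 5% FBS, 37 degrees C).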
HT1080 IDH1KD tx = qHTS for induction of synthetic lethality in tumor cells producing 2HG: qHTS for the HT-1080-IDH1KD cell line. HT-1080 IDH1 knockdown viability, ATP luminescence, 48 h. Potency, µM (top dose mostly 46.1 µM), without a hit: top-dose activity, negative = toxicity, hits mostly cytotoxic. 360,000 compounds, 2% hits;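 also: potency is read from the fitted curve at half-maximal effect; 0% = DMSO wells and -100% = cell-free medium wells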
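Luminescent ATP read-out (CellTiter-Glo, 10 min at room temperature) after 48 h compound exposure at 37 °C gave viability of IDH1-knockdown HT-1080 cells. Activity was normalised to DMSO and cell-free wells, then fitted as concentration-response curves.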
DT40 TDP1 no CPT = qHTS for Inhibitors of human tyrosyl-DNA phosphodiesterase 1 (TDP1): qHTS in cells in absence of CPT. DT40 Tdp1-/- hTDP1 cells, no CPT, ATP luminescence, 48 h. Potency, µM (top dose mostly 46.2 µM), without a hit: at the top dose activity change, negative = growth inhibition, hits mostly inhibitors. 420,000 compounds, 15% hits; also: potency is read from the fitted curve at half-maximal effect; nearly all actives have a fitted effect of over 55% in size
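Luminescent ATP content (CellTiter-Glo) served as the growth readout. Knockout chicken DT40 cells expressing human TDP1 were exposed to compounds without camptothecin for a minimum 48 hr at 37 °C.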
ELG1 DNA repair = qHTS screen for small molecules that inhibit ELG1-dependent DNA repair in human embryonic kidney (HEK293T) cells expressing luciferase-tagged ELG1. HEK293T ELG1-luciferase reporter, luminescence, 16 h; DNA damage induced by 5-fluorouridine. Potency, µM (top dose mostly 46.1 µM), without a hit: top-dose activity change, negative = inhibition, actives largely listed as inhibitors. 330,000 compounds, 2.3% hits. AID 504467, 2011; also: potency is read from the fitted curve at half-maximal effect; nearly all actives have a fitted effect of over 55% in size
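DMSO vehicle served as the neutral condition. Each well held 2,000 cells given 5-fluorouridine plus compound; after 16 hr at 37 °C/5% CO2, ONE-Glo was added and luciferase measured 30 min later.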
TDP1 cell CPT = qHTS for Inhibitors of human tyrosyl-DNA phosphodiesterase 1 (TDP1): qHTS in cells in presence of CPT; chicken DT40 Tdp1-/-;hTDP1 cells + 20 nM CPT, ATP luminescence, 48 h; Potency, µM (highest dose often 46.2 µM), inactives show top-dose activity change, negative = growth inhibition, most hits filed as inhibitors; 420,000 compounds, 12% hits; also: potency is read from the fitted curve at half-maximal effect; nearly all actives have a fitted effect of over 55% in size
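Chicken DT40 Tdp1-/- cells complemented with human TDP1, 400 cells/well, exposed to compounds plus 20 nM camptothecin for at least 48 h at 37 C; viability read as ATP content by CellTiter-Glo luminescence.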
IL-1B inflam inh = qHTS for Inhibitors of Inflammasome Signaling: IL-1-beta AlphaLISA Primary Screen; THP-1 LPS/ATP IL-1B secretion, AlphaLISA, 16 h; hits give low values; activity change, % at 57.5 µM; 360,000 compounds, 4.7% hits; in the data active = activity change below about -50%; inconclusive = mostly about -30% to -49%
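Secreted IL-1B measured by AlphaLISA bead assay after 16 h compound exposure of THP-1 cells; compounds (final up to 57.5 uM) added 1 h before LPS (250 ng/mL) and ATP (1.25 mM) stimulation; lower signal means less secretion.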
Active calls of the source: *; i = inactive; ? = inconclusive; / = no result shown. Hits are enriched below; roughly 19% of the tested compounds scored in any of these assays. Unless noted, calls follow the shape of the dose curve; as a rule, active = well fitted curve in the direction sought with a large enough effect; inconclusive = small, poorly fitted or top-dose-only effect, or another doubt; inactive = no such curve, though single readings can be large; an effect the other way counts as inactive or inconclusive. Unless noted, % is scaled to controls: 0 for no effect and ±100 for the full control effect.

SMILES | HT1080-NT tox | HT1080 IDH1KD tx | DT40 TDP1 no CPT | ELG1 DNA repair | TDP1 cell CPT | IL-1B inflam inh
CCOc1ccccc1NC(=O)C1CCCN1S(=O)(=O)c1ccccc1C(F)(F)F (stereo not drawn) | 1% | 4% | 21µM* | -24% | 21µM* | 13
C=CC[n+]1c(-c2ccc(Cl)cc2Cl)csc1Nc1ccc(NC(C)=O)cc1 | ? | 18µM* | 21µM* | 6% | ? | -80*
Cc1cc(C)cc(Nc2cc(C(=O)NCCCN(C)C3CCCCC3)c3ccccc3n2)c1 | / | / | 3.3µM* | / | 4.6µM* | /
FC(F)(F)Sc1ccc(NC(=S)NCc2ccccc2)cc1 | -16% | -26% | 21µM* | 0% | ? | -88*
O=C(NCc1ccco1)c1ccc2c(=O)n(CC3CCCO3)c(=S)[nH]c2c1 (stereo not drawn) | 1% | 6% | -18% | 13µM* | -27% | -26
Cc1nc2c(c(=O)n1CCC1=CCCCC1)c1nc3ccccc3nc1n2/N=C/c1ccccc1 | 2% | 12% | ? | ? | ? | -21
O=C(Nc1c(Cl)cc([N+](=O)[O-])cc1Cl)c1cc(Cl)ccc1O | / | / | 2µM* | / | 2.5µM* | /
COc1cc(OC)c(C(=O)Nc2ccncc2)cc1OC | 9% | 10% | 9% | -2% | 10% | -60*
O=C(Nc1ccc(F)c(Cl)c1)c1ccc2c(Cl)c3c(nc2c1)CCCC3 | / | / | -15% | / | -10% | /
CCCn1c(C2CC(=O)N(c3ccc(C)cc3)C2)nc2ccccc21 (stereo not drawn) | 6% | 6% | 0% | -15% | -20% | 2
CCCCNC(=O)C1CCN(c2nc3ccccc3nc2C(F)(F)F)CC1 | / | / | ? | / | 16µM* | /
CCOc1ccc(C(=O)/C=C/c2ccccc2C(F)(F)F)cc1 | 14% | 3% | -9% | ? | -23% | 0
CCC1CCCCN1CCCNC(=O)CS(=O)(=O)Cc1nc(-c2cccc(OC)c2)oc1C (stereo not drawn) | -6% | -20% | ? | 25% | -7% | -3
COc1cc(NS(=O)(=O)c2ccc(NC(=O)c3ccc(Cl)cc3Cl)cc2)nc(OC)n1 | / | / | -20% | / | ? | /
CCCc1ccc(C(=O)NNC(=O)c2ccc(Br)cc2)cc1 | 1% | 9% | -12% | 1% | -1% | i
CCN1CCN(Cc2ccc(NC(=O)c3ccc(C)c(NC(=O)C[C@@H]4NC(=O)[C@H](Cc5ccccc5)NC4=O)c3)cc2C(F)(F)F)CC1 | 9% | 0% | 0% | 12% | 5% | 64
C#CCN1C(=O)C(O)(CC(=O)/C=C/c2ccco2)c2ccccc21 (stereo not drawn) | -2% | -8% | 3.7µM* | -13% | 5.8µM* | 6
COc1ccc(/C=C/CN2CCCC(CCC(=O)NCc3ccc(F)c(F)c3)C2)cc1 (stereo not drawn) | ? | ? | 16µM* | 4% | ? | -84*
COc1cc(/C=C/C(=O)O)cc(S(=O)(=O)Nc2ccc3c(c2)CCC3)c1OC | 22% | 14% | -28% | 6% | -9% | -16
CCNC(=O)C1(C)CCCN(C(=O)c2cc(C)nn2C(C)(C)C)C1 (stereo not drawn) | 22% | 12% | -23% | / | -3% | 30
O=C(Nc1nonc1-c1ccc(Br)cc1)c1ccco1 | / | / | -22% | / | -20% | /
CCSc1oc(-c2cccs2)nc1S(=O)(=O)c1ccccc1 | -2% | 1% | ? | 1% | ? | 0
CCC(=C(c1ccc(OC)cc1)c1ccc(OC)cc1)c1cn(CC(O)CN(CCO)CCO)c2ccccc12 (stereo not drawn) | ? | -22% | 21µM* | ? | ? | ?
CCCN(C(=O)c1cc2c(Cl)nc3ccccc3c2s1)c1cccc(C)c1 | / | / | 26µM* | / | 21µM* | /
COC(=O)c1ccc(CSc2nc3c([nH]c4ccccc43)c(=O)n2-c2ccc(OC)cc2)o1 | / | / | 18µM* | / | 18µM* | /
O=C(c1ccc(Cl)c(S(=O)(=O)N2CCOCC2)c1)N(c1ccccn1)C1CCCCC1 | 12% | 8% | 16µM* | ? | ? | 29
CN1C(=O)C(O)(CC(=O)c2cccnc2)c2ccccc21 (stereo not drawn) | 4% | 4% | 10µM* | 6% | 12µM* | 16
Cn1nc(-c2ccccn2)nc2c(=O)n(C)c(=O)nc1-2 | 1.8µM* | 1.6µM* | 0.52µM* | ? | 0.65µM* | -94*
